The list is not random: actives were taken first. Their share in the collection is about 2.9%.
DRD3 antagonist: D3 dopamine receptor (human) antagonism; P35462; D3R cells, DiscoveRx beta-arrestin luminescence, antagonist mode; active compounds read low; max response, negative = inhibition, %; 2.5% of 360,000 active; in the data active means max response below about -50%; inconclusive means no clear call, values can overlap the other calls; further: on the % scale 0 is the no-effect control and ±100 the full control effect
Target sequence (P35462 whole entry, looked up): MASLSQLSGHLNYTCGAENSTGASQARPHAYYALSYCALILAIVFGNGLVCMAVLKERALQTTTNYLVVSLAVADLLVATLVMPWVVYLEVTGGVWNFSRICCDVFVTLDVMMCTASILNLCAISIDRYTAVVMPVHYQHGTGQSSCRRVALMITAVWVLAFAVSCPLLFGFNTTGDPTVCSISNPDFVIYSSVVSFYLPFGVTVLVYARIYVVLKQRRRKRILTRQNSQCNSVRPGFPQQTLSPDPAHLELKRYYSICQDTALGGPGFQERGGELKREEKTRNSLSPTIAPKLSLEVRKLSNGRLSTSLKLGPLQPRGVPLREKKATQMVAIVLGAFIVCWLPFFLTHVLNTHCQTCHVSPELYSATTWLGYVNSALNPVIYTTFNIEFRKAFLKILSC
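Cells plated overnight at 1500 cells/well, then exposed to library compounds with dopamine controls for 90 minutes at 37 degrees C. DiscoveRx reagent added for 30–60 minutes at room temperature; luminescence read, quantitative HTS format.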
DRD3 agonist: agonists of human D3 dopamine receptor. P35462. max activation, %. AID 652048. D3R DiscoveRx beta-arrestin cells, luminescence, 90 min. 0.58% of 410,000 active; in the data active means max activation above about 30%; further: 0% is about no effect
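Agonist mode: compounds and dopamine controls were applied to plated cells for 90 min at 37 degrees C after an overnight attachment at 1500 cells/well. Luminescent read-out followed 30 - 60 minutes at room temperature with DiscoveRx detection reagent.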
Rango complex inh: prevents formation of the Rango-importin beta complex; Potency, µM (series often up to 92.2 µM), for inactives: top-dose inhibition of complex formation; Rango CFP/YFP FRET sensor + importin beta, 45 min; 0.031% of 340,000 active; Q14974; AID 540263;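 further: potency means the concentration at half of the fitted maximal effect; 0% = DMSO wells and 100% = buffer wells lacking importin beta; nearly all actives have a fitted effect of over 15% in size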
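FRET biosensor Rango (snurportin 1 IBB between N-terminal EYFP and C-terminal Cerulean), 50 nM in PBS/1 mM DTT/0.02% Tween-20/0.1% BSA, preincubated 5 min RT with compound; 0.125 microM importin beta added, 45 min RT, CFP/YFP FRET ratio read.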
Mm-Cpn inhibitor: inhibitors of Methanococcus maripaludis chaperonin TRiC (MmCpn); purified Mm-Cpn ATPase, ADP Transcreener TR-FRET; Potency, µM (top dose mostly 76.9 µM), for the others: at the top dose activity, negative = inhibition, usual class: inhibitors; 0.031% of 330,000 active; AID 504842; active means well fitted inhibition curve with a large enough effect; inconclusive means small, poorly fitted or top-dose-only effect; further: potency means the concentration at half of the fitted maximal effect; on the % scale 0 is the no-effect control and ±100 the full control effect; nearly all actives have a fitted effect of over 80% in size
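Measured: ADP formation by purified Mm-CPN. Conditions: 25 nM protein, 10 uM ATP, Tris pH 7.4 with Mg2+, K+ and DTT, 37°C for 30 min. Detection: Transcreener HTRF after 30 min at room temperature.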
Rango dissoc inh: inhibitors of RanGTP-induced Rango-importin beta complex dissociation. O95149+P62826. Biochemical FRET Rango-importin beta, RanGTP-induced dissociation. Potency, µM (doses to about 46.1 µM), inactives show at the top dose activity change, negative = inhibition. 0.071% of 340,000 active. AID 540253; further: potency means the concentration at half of the fitted maximal effect; % of control where 0% means no effect; nearly all actives have a fitted effect of over 45% in size
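Rango (0.1 uM)–importin beta (0.25 uM) complex; RanGTP-RCC1 trigger; 45 min RT; CFP/YFP FRET read.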
PTAP TSG101 blk: blocks PTAP/TSG101 interaction to inhibit HIV-1 budding; Fluorescence polarization, FITC-PTAP peptide / Tsg101 binding; 340,000 tested, under 10 active; Potency, µM (doses to about 115 µM), for the others: at the highest dose activity change, negative = inhibition, hits mostly inhibitors; Q99816; active means well fitted inhibition curve with a large enough effect in the main read-out, with a control signal flat, not every such curve was filed as active; inconclusive means small, poorly fitted or top-dose-only effect, or effect the other way, or a change in a side signal; inactive means no such curve, though single readings can be large or run the other way; further: potency means the concentration at half of the fitted maximal effect; % of control where 0% means no effect
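Tsg101 binding domain (10 uM final) was mixed with compound and a FITC-labeled PTAP peptide (50 nM final) in HEPES pH 7.5 buffer with NaCl, Tween 20, EDTA and TCEP; fluorescence polarization was read after 20 min at r.t.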
* marks the source's active call; other numbers are inactive results; u = inconclusive; x = no result given; [ ] = another dose, or the depositor's remark. Unless noted, the call rests on the fitted dose curve.

SMILES	DRD3 antagonist	DRD3 agonist	Rango complex inh	Mm-Cpn inhibitor	Rango dissoc inh	PTAP TSG101 blk
CCOC(=O)c1c(-c2ccccc2)csc1NC(=O)c1ccc(N2C(=O)CCC2=O)cc1	35	57*	0%	-9%	-3%	-5%
CC1=C(C(=O)Nc2cccnc2)C(c2ccc(Cl)cc2)n2nc(-c3ccccc3)nc2N1 (stereo not given)	x	-8	x	x	x	x
CCOc1ccc(N=C2NC(=O)S/C2=C\c2ccc(N(C)C)cc2)cc1	-69*	-11	u	-7%	u	u
CCNC(=O)c1cc(Cl)ccc1OC	-7	3	1%	u	1%	-5%
Cc1oc2cc3oc(=O)c(CCC(=O)N[C@H](C(=O)O)C(C)C)c(C)c3cc2c1C	-16	-1	0%	-5%	-11%	-6%
CCC(C(=O)N1CCN(c2cc(Cl)ccc2C)CC1)n1nc(C)n2c(cc3occc32)c1=O (stereo not given)	x	-6	x	x	x	x
OC(COc1ccc(Cl)cc1)CN1CCN(c2cccc(Cl)c2)CC1 (stereo not given)	u	1	-1%	-8%	0%	-2%
CCN(CC)CCNC(=O)C12CC3CC(CC(C3)C1)C2	-63*	-9	1%	0%	0%	-10%
CCOC(=O)c1ccc(NC(=O)CC2C(=O)N(c3ccc(F)cc3)C(=O)N2Cc2ccc3c(c2)OCO3)cc1 (stereo not given)	x	13	x	x	x	x
Cc1nn(-c2ccccc2)c2[nH]c(=O)c(CNCC3CCCO3)cc12 (stereo not given)	-82*	-8	u	-12%	u	5%
O=C1OC(c2ccccc2)=NC12CC2c1ccc(Cl)cc1 (stereo not given)	-73*	-3	-3%	-1%	4%	-5%
O=C(C[n+]1ccccc1)N/N=C/c1cc(Br)ccc1O	-89*	-2	4%	3%	-25%	-5%
COc1ccc(Nc2nc(C)cc(-c3cc(-c4ccccc4)on3)n2)cc1	35	52*	0%	x	-3%	-2%
CCN1CC2([N+](=O)[O-])C=CC(=O)C([N+](=O)[O-])(C1)C2CC(=O)c1ccccc1 (stereo not given)	-68*	1	-7%	0%	-14%	-11%
COc1ccc(-c2cc([C@H]3[C@@H]4C=CCC[C@@]4(C)C(=O)N3Cc3ccccc3)ccc2F)cc1OC	16	-1	u	1%	19%	-6%
COc1ccccc1NC(=O)C(=O)/C=C(\O)c1ccccc1	-8	21	-5%	0%	1%	-4%
CCOC(=O)C1CCN(CCC(=O)Nc2cccc(Cl)c2)CC1	-56*	-5	-6%	-4%	8%	-10%
O=C(Nc1ccn(CCCNCC(c2ccccc2)c2ccccc2)c(=O)n1)OCc1ccccc1	-30	-8	x	x	x	x
S=C(Nc1ccc(Nc2ccccc2)cc1)Nc1ccccn1	-67*	-16	-6%	-2%	12%	0%
COC(=O)c1ccc(NC(=O)c2c(NCc3cccc(F)c3)sc3c2CCCC3)cc1	x	-11	x	x	x	x
Cc1nn(-c2cc(N3CCCC3)ccc2[N+](=O)[O-])c(=O)c2ccccc12	-59*	-1	6%	-5%	22%	2%
O=C1C(Nc2ccc(O)cc2)=C/C(=N/S(=O)(=O)c2cccs2)c2ccccc21	-85*	-31	-3%	-11%	-6%	-12%
O=C(/C=C/c1ccco1)NC(=S)NNC(=O)c1ccco1	-84*	15	0%	0%	-14%	0%
CCN(C(=O)c1cnc(N2CCOCC2)c2ccccc12)c1cc(C)ccc1C	x	0	x	x	x	x
O=C(C[C@H]1C/C=C\CC[C@@H](Cc2ccc(F)cc2)C(=O)OC[C@H]2CCCN2C1=O)N[C@H](CO)Cc1ccccc1	-8	32*	1%	-2%	4%	-2%
SMILES	DRD3 antagonist	DRD3 agonist	Rango complex inh	Mm-Cpn inhibitor	Rango dissoc inh	PTAP TSG101 blk
COc1cc(CNc2ccc(N3CCOCC3)cc2)cc(Br)c1OC	-13	0	6%	-6%	10%	-1%
O=C(Nc1ccc(CN2CCCCC2)cc1)c1c(F)c(F)c(F)c(F)c1F	5	-7	5%	2%	26%	-9%
O=C(CN1CCOCC1)Nc1nc2ccc(F)cc2s1	-7	2	2%	-1%	-7%	-6%
O=C(C[C@@H]1C/C=C\C[C@@H](Cc2ccc(F)cc2)C(=O)OC[C@@H]2CCCN2C1=O)N[C@H](CO)Cc1ccccc1	-1	-5	-3%	3%	-20%	0%
COc1ccc(Nc2nc(-c3cccs3)cs2)c(OC)c1	-51*	-5	-1%	-13%	1%	-3%
O=C(C1CCN(C2CCN(C/C=C/c3ccccc3)CC2)CC1)N1CCOCC1	-1	-4	-1%	-1%	1%	-4%
O=[N+]([O-])c1cccc(CN2CCCCCC2)c1	-55*	-25	0%	1%	0%	-4%
COc1cc2nc(NCc3ccccc3Cl)n3nc(-c4cccnc4)nc3c2cc1OC	x	-15	x	x	x	x
CCCCNCCOCCSc1ccc(Cl)cc1	-81*	-7	3%	u	25%	-3%
Cc1nc2ncnn2c(C)c1CCC(=O)N1CCN(c2cccc(Cl)c2)CC1	x	-6	x	x	x	x
CC(=O)Nc1ccc(NC(=O)c2nc(S(=O)(=O)Cc3cccc(C)c3)ncc2Cl)cc1	-75*	-28	-1%	3%	-9%	11%
COc1cc2c(cc1OC)C1(CCCC1)CNC2c1cccc([N+](=O)[O-])c1 (stereo not given)	-77*	-35	0%	5%	-9%	-4%
COc1cc(C2NC(=O)NC(C)=C2C(=O)OCC2CCCO2)ccc1O (stereo not given)	13	31*	-4%	-5%	16%	-6%
COc1cc(C(=O)Nc2sc3c(c2C(N)=O)CCC(C)C3)cc(OC)c1OC (stereo not given)	x	0	x	x	x	x
CCC1=NN(C(=O)C(=O)NCCc2ccccc2)C(O)(C(F)(F)F)C1 (stereo not given)	-65*	-16	2%	0%	1%	0%
FC(F)(F)c1cccc(Sc2nc(-c3ccccc3)nnc2C(F)(F)F)c1	-61*	-8	1%	1%	-4%	-5%
CCN1CCc2c(sc(NC(=O)Cc3ccccc3)c2C(N)=O)C1	u	-15	u	0%	u	-1%
O=[N+]([O-])c1ccc(NCCNc2ccc(Cl)nn2)cc1	-74*	-3	0%	1%	-3%	-9%
O=C(CCc1ccccc1)NCc1ccc2c(c1)CCN2C(=O)c1ccc(Cl)cc1	x	-16	x	x	x	x
CCOc1cc(CNC(=O)C(NS(=O)(=O)c2cccs2)C(C)C)cc(OCC)c1OCC (stereo not given)	x	-4	x	x	x	x
CC(NCC1COc2ccccc2O1)C1COc2ccccc2O1 (stereo not given)	-63*	-23	3%	1%	-6%	-7%
CCN(CC)CCSc1nnc2c3cc(F)ccc3n(Cc3ccccc3)c2n1	u	-20	2%	0%	11%	-13%

Source: PubChem (National Center for Advancing Translational Sciences (NCATS))
